The supplement of paper PMC12808144
Values without a mark were called inactive.

Tests used:
[1] = system: Mel-DCC-11; assay: cell viability relative to DMSO control (fraction of DMSO control); higher = less cytotoxic, active = 0.5 or less; conditions: 1 µM; 120 h
How it was run: (§1)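 Patient-derived Mel-DCC-11, its resistant subline Mel-DCC-11-R (alone and with 8 µM of its selecting drug) and NHEM-hTERT immortalized melanocytes were exposed for 120 h to 315 approved anti-cancer drugs at 1 µM in duplicate. Luminescence was read with ATPlite 1step. Viability was normalised to vehicle controls and averaged over duplicates.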

[2] = system: NHEM-hTERT; assay: as above; conditions: 1 µM; 120 h
How it was run: as §1

[3] = system: Mel-DCC-11-R; assay: cell viability relative to DMSO control (fraction of DMSO control); higher = less cytotoxic, active = 0.8 or less; conditions: 1 µM, 120 h
How it was run: as §1

**Q.** What does the source list for `CCC1(O)C(=O)OCc2c1cc1n(c2=O)Cc2cc3cc(O)ccc3nc2-1` (stereo not drawn) [Hydroxy Camptothecine]?
**A.** cell viability [1]: 0.233 (active); cell viability [2]: 0.899; cell viability ([3]; vemurafenib co-treatment 0 µM): 0.422 (active); cell viability ([3]; vemurafenib co-treatment 8 µM): 0.224 (active)

**Q.** Which cell viability [1] does the source give for `CC1=C(/C=C/C(C)=C/C=C/C(C)=C\C(=O)O)C(C)(C)CCC1` [Isotretinoin] here?
**A.** 1.16

**Q.** And the cell viability [2]?
**A.** 1.04

**Q.** What about the cell viability ([3]; vemurafenib co-treatment 0 µM) of the same compound?
**A.** 0.938

**Q.** And the cell viability ([3]; vemurafenib co-treatment 8 µM)?
**A.** 1.3

**Q.** Which cell viability [1] does the source give for `O=C(O)C1CSCN1` (stereo not drawn) [Thioproline] here?
**A.** 1.09

**Q.** And the cell viability [2]?
**A.** 1.17

**Q.** And the cell viability ([3]; vemurafenib co-treatment 0 µM)?
**A.** 0.893

**Q.** And the cell viability ([3]; vemurafenib co-treatment 8 µM)?
**A.** 1.08

**Q.** With `COc1cc([C@@H]2c3cc4c(cc3[C@@H](O[C@@H]3O[C@@H]5CO[C@@H](c6cccs6)O[C@H]5[C@H](O)[C@H]3O)[C@H]3COC(=O)[C@H]23)OCO4)cc(OC)c1O` [Teniposide] as the compound, how does the cell viability [1] read?
**A.** 1.16

**Q.** What about the cell viability [2] of the same compound?
**A.** 0.746

**Q.** What about the cell viability ([3]; vemurafenib co-treatment 0 µM) of the same compound?
**A.** 1.39

**Q.** What about the cell viability ([3]; vemurafenib co-treatment 8 µM) of the same compound?
**A.** 0.638 (active)

**Q.** Which results are given for `CC(C)(O)CNc1nc(Nc2ccnc(C(F)(F)F)c2)nc(-c2cccc(C(F)(F)F)n2)n1` [Enasidenib]?
**A.** cell viability [1]: 0.875; cell viability [2]: 1.09; cell viability ([3]; vemurafenib co-treatment 0 µM): 1.3; cell viability ([3]; vemurafenib co-treatment 8 µM): 0.834

**Q.** For `C[C@]12CC[C@H](O)CC1=CC[C@@H]1[C@@H]2CC[C@]2(C)C(c3cccnc3)=CC[C@@H]12` [Abiraterone], which cell viability [1] is on record?
**A.** 1.28

**Q.** What about the cell viability [2] of the same compound?
**A.** 0.938

**Q.** What about the cell viability ([3]; vemurafenib co-treatment 0 µM) of the same compound?
**A.** 1.07

**Q.** What about the cell viability ([3]; vemurafenib co-treatment 8 µM) of the same compound?
**A.** 1.16

**Q.** What does the source list for `CNC(=O)c1c(C)oc2cc(Oc3ncnc4cc(OC)c(OC)cc34)ccc12` [Fruquintinib]?
**A.** cell viability [1]: 1.34; cell viability [2]: 0.982; cell viability ([3]; vemurafenib co-treatment 0 µM): 1.09; cell viability ([3]; vemurafenib co-treatment 8 µM): 1.05
